Vaccinia Venus – inhibitors of vaccinia virus (Venus reporter); Vaccinia virus Venus reporter expression, fluorescence; hit rate 0.46% among 330,000; Potency, µM (doses to about 36.5 µM), for inactives: at the highest dose activity change, negative = inhibition, usual class: inhibitors; calls by dose curve; tested in A549 cells; note: nearly all actives have a fitted effect of over 30% in size
Pf growth 48h – inhibits P. falciparum growth in the first generation, 48 h; P. falciparum luciferase growth in erythrocytes, 48 h; Potency, µM (series often up to 28.7 µM), without a hit: at the highest dose activity change, negative = inhibition, hits mostly inhibitors; hit rate 5.9% among 310,000
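Luminescence readout; reporter = integrated firefly luciferase in P. falciparum. RBC culture at 2% hematocrit, 0.1% parasitemia final, 37 C/5% CO2; decreased signal taken as growth inhibition.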
AMA1-RON2 inh – AMA1-RON2 (P. falciparum) interaction inhibition | AlphaScreen AMA1-biotinylated RON2 peptide binding | AID 720542 | hit rate 0.2% among 360,000 | Potency, µM (doses to about 58.2 µM), for the others: at the highest dose activity change, negative = inhibition, most hits filed as inhibitors;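 note: 0% = vehicle wells and -100% = peptide control; nearly all actives have a fitted effect of over 45% in size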
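AMA1 (3D7) with his tag at 25 nM final met compounds first, then biotinylated RON2 peptide at 25 nM; detection used donor plus acceptor beads, 10 µg/mL apiece, read by AlphaScreen after 30 min at room temperature.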
Pf growth 96h – P. falciparum growth inhibition at 96 hour, primary screen for plastid delayed-death inhibitors. P. falciparum luciferase reporter growth, 96 h. Potency, µM (doses to about 28.7 µM), without a hit: at the top dose activity change, negative = inhibition, actives largely listed as inhibitors. hit rate 6.9% among 320,000
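Delayed-death screen, second-generation endpoint: infected erythrocytes, 2% hematocrit, 0.05% parasitemia final; 96 hours at 37 C, 5% CO2; luciferase detection reagent; luminescence decrease equals reduced growth.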
Vaccinia mCherry – vaccinia inhibition (mCherry reporter); hit rate 0.63% among 310,000; Potency, µM (highest dose often 36.5 µM), for the others: at the top dose activity change, negative = inhibition, most hits filed as inhibitors; Vaccinia virus mCherry reporter infection, fluorescence; calls by dose curve; tested in A549 cells; note: nearly all actives have a fitted effect of over 35% in size
* = called active by the depositor; i = inactive; ? = inconclusive; . = no result given; [ ] = remark or other dose. Sampled rows, rich in hits. Any-hit rate of the full collection: about 8.7%. Unless noted, calls come from the whole dose curve; as a rule, active = well fitted curve in the direction sought with a large enough effect; inconclusive = small, poorly fitted or top-dose-only effect, or another doubt; inactive = no such curve, though single readings can be large; an effect the other way counts as inactive or inconclusive. Unless noted, % is set by controls: 0 for no effect and ±100 for the full control effect; potency is the fitted concentration of half-maximal effect.

SMILES	Vaccinia Venus	Pf growth 48h	AMA1-RON2 inh	Pf growth 96h	Vaccinia mCherry
COc1ccccc1C(=O)NCCC(=O)N1CC=C(c2ccccc2)CC1	-21%	12µM*	0%	?	-18%
NC(=O)N/N=C/c1cccc(OCc2ccc(F)cc2)c1	-2%	21%	0%	26%	i
CCOC(=O)C1=C(C)NC(SC)=C(C#N)C1CC(C)C (configuration not stated)	-20%[7.34 µM]	1.7µM*	-5%	?	-21%[7.34 µM]
O=C(CCc1ccccc1)OCC(=O)c1ccc([N+](=O)[O-])cc1	.	21%	-12%	12µM*	.
O=C(CN1CCC(NC(=O)c2ccccc2)CC1)NCc1ccccc1F	.	?	2%	5.9µM*	.
O=C(NCC(c1cccnc1)N1CCc2ccccc21)C(=O)Nc1ccccc1F (configuration not stated)	-10%	.	.	.	-3%
CCOC(=O)N1CCN(c2ccc3nnnn3n2)CC1	-8%	.	0%	2.1µM*	.
COc1cccc(CN2CCNC(=O)C2CC(=O)NCc2cn3cccc(C)c3n2)c1OC (configuration not stated)	-10%	-16%	-19%	20%	i
CCOC(=O)c1nnc2cc(-c3ccccc3)nn2c1C	?	.	0%	15µM*	.
COc1ccc(C)cc1NC(=O)CCS(=O)(=O)c1cc2c3c(c1)CCN3C(=O)CC2	5%	.	.	.	-10%
CCCN(CC(=O)Nc1ccccc1C)C(=O)Cc1c(C)nc2ccccc2c1C	.	10µM*	-7%	?	.
CCc1ccc(C2CC(=O)c3c([nH]c(C(=O)OCC4CCCCC4)c3C)C2)cc1 (configuration not stated)	-10%	.	.	.	-9%
CSc1ccc(/C=C2\C=Cc3cc([N+](=O)[O-])ccc32)cc1	-11%	.	.	.	-13%
CCC(=O)N1CCc2cc(Br)cc(S(=O)(=O)Nc3ccccc3C(=O)OC)c21	-8%	.	.	.	-6%
Cn1c2ccccc2c2cc(/C=N/NC(=O)c3ccccc3F)ccc21	.	?	16%	?	.
CCNC(=S)N(CCc1c(C)[nH]c2ccc(Cl)cc12)Cc1cccnc1	-28%	12µM*	-4%	?	-14%
O=C(COC(=O)CC1Sc2ccccc2NC1=O)NCc1ccccc1 (configuration not stated)	-9%	13µM*	9%	?	i
O=C(Nc1ccc2oc(=O)ccc2c1)c1ccc(-c2cccc(Cl)c2)o1	-2%	10µM*	-4%	?	-2%
CC1CC(C)CN(CCCNC(=O)c2c(O)nc3ccccn3c2=O)C1 (configuration not stated)	2%	4.1µM*	-4%	?	-13%
Cc1ccccc1-c1cc2c(nn1)-c1ccccc1C2=O	1%	4.1µM*	-14%	.	-13%
CCOC(=O)C1=C(O)/C(=C/c2ccccn2)SC1=Nc1ccc(Cl)cc1	-14%	9.3µM*	15%	15%	i
CCOC(=O)c1[nH]c2c(c1C)C(=O)CC(c1ccco1)C2 (configuration not stated)	?	13µM*	0%	14%	?
CCOC(=O)C1(CCCc2ccccc2)CCN(CCCn2cccn2)CC1	-20%	?	-1%	10µM*	i
CCN1CCC(O)(/C=C/c2ccc(C(C)C)cc2)C(C(=O)/C=C/c2ccc(C(C)C)cc2)C1 (configuration not stated)	?	.	-25%	.	11µM*
O=C(NCc1cccc(Cl)c1)c1cnc(N2CCCCC2)c2ccccc12	-7%	.	.	.	-9%
SMILES	Vaccinia Venus	Pf growth 48h	AMA1-RON2 inh	Pf growth 96h	Vaccinia mCherry
Nc1nonc1C(=O)N/N=C/c1ccc([N+](=O)[O-])o1	?	?	-3%	?	?
CN(C(=O)c1ccc(NC(=O)Cc2ccc(NC(=O)C3CCN(C(=O)CCc4ccccc4)CC3)cc2)cc1)C1CCCC1	-9%	.	-8%	.	i
CC1=C(/C=C/C(C)=C/C=C/C(C)=C/C=C/C=C(C)/C=C/C=C(C)/C=C/C(=O)[C@]2(C)CC(O)CC2(C)C)C(C)(C)CC(O)C1 (some centres not stated)	-11%	.	.	.	-12%
COc1ccc2ncc3c(-c4ccccc4)nn(-c4ccc(C)c(C)c4)c3c2c1	-8%	.	.	.	-13%
CCOc1ccc(/C=C(\C#N)C(=O)Nc2sc3c(c2C(=O)OC)CCC3)cc1OC	8%	.	.	.	-8%
CCOc1ccc(C(=O)Nc2ccc3nc(SCc4ccccc4)sc3c2)cc1	10µM*	.	.	.	?
Cc1nnc(NC(=O)CSc2ncnc3c2cnn3-c2ccccc2C)s1	-7%	4%	0%	59%	-18%
C/C=C(/C)C(=O)O[C@@H]1c2cc(OC)c(OC)c(OC)c2-c2c(cc3c(c2OC)OCO3)C[C@H](C)[C@]1(C)O	0%	?	10%	?	-5%
CSc1nc(SCC(=O)NCc2ccco2)c2c3c(sc2n1)COC(C)(C)C3	.	?	-2%	-1%	.
CN(C)c1ccc(S(=O)(=O)N2CCCCC2)cc1NC(=O)CN1C(=O)NC(C)(c2ccccc2)C1=O (configuration not stated)	-12%	?	-4%	?	-23%
CC(Oc1ccc(F)cc1)C(=O)Nc1cc(Cl)ccc1-n1cncn1 (configuration not stated)	-7%	2.3µM*	9%	2.6µM*	-10%
Cc1oc2c(c1C(=O)O)C(=O)c1ccccc1C2=O	?	?	0%	?	?
O=C(N/N=C/c1ccc(Cl)cc1Cl)c1ccc(-n2cnnn2)cc1	.	-20%	-10%	-6%	.
Cc1nnc(N/N=C/c2cccc(OCc3ccc(Cl)c(Cl)c3)c2)n1N	?	13µM*	39%	?	?
Cc1ccc(CNC(=O)CCCn2c(=O)c3ccccc3n(CC(=O)C(C)(C)C)c2=O)cc1	-10%	.	.	.	-20%
CCc1cccc(CC)c1NC(=S)NCCc1c(C)[nH]c2ccccc12	?	13µM*	51%	13µM*	10µM*
O=Cc1ccc(Oc2cc(-c3ccccc3)nc(-c3ccccc3)n2)cc1	-11%	23%	0%	13µM*	-14%
Cc1ccc(P(C)(=O)c2ccc(C)cc2)cc1	-2%	.	7%	?	-7%
COc1cccc(C(=O)n2nc(-c3ccco3)nc2NCc2cccs2)c1	-11%	.	.	.	-5%
CCN1CCc2nc3ccccc3c(C(=O)Nc3ccc(C#N)cc3)c2C1	-17%	?	-2%	2.6µM*	-6%
CCCCCN1C(C(=O)c2ccccc2)=C(NC(=O)c2ccc(C)cc2)c2ccccc2S1(=O)=O	-6%	.	.	.	-16%
CCOc1ccc(CCN2C(=S)N([C@@H](CC(C)C)CN3CCCC3CN3C(=S)NC[C@@H]3Cc3ccc(O)cc3)C[C@@H]2Cc2ccccc2)cc1 (some centres not stated)	?	.	25%	.	-30%
